Experimental findings from PubChem BioAssay AID2551 (National Center for Advancing Translational Sciences (NCATS), 2010) are described below.

The campaign covered roughly 310,000 compounds. About 17,000 (5.5%) were called active. Inconclusive results (about 11%) are left out. Calls come from the whole dose curve; as a rule, active = well fitted inhibition curve with a large enough effect; inconclusive = small, poorly fitted or top-dose-only effect, or effect the other way; inactive = no such curve, though single readings can be large or run the other way. The list comes from a sample in which actives are over-represented; it also holds similar structures and randomly drawn compounds.
% is set by controls: 0 for no effect and ±100 for the full control effect; potency is the fitted concentration of half-maximal effect.

Chain of Nuclear receptor ROR-gamma (Mus musculus) (P51450 whole entry, looked up, the tested form may be a part): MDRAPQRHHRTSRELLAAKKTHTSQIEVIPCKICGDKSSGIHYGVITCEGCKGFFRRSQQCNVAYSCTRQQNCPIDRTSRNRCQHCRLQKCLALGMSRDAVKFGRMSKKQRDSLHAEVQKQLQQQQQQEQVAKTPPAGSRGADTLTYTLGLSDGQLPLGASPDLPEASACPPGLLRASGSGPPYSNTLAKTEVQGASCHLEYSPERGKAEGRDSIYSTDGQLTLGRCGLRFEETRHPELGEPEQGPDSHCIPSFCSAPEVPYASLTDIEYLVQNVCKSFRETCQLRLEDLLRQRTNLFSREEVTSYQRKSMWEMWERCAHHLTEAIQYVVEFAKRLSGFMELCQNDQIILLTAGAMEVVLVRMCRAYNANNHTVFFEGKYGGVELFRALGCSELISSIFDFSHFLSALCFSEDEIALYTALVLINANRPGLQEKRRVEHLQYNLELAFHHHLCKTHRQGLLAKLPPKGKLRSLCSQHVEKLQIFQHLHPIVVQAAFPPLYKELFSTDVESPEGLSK

This assay addresses Nuclear receptor ROR-gamma (Mus musculus) (UniProt P51450). In words: qHTS for inhibitors of ROR gamma transcriptional activity. Note: nearly all actives have a fitted effect of over 60% in size. The conditions noted are these: Drosophila S2 Gal4-RORgamma UAS-luciferase reporter, 20 h; series mostly up to 53.6 µM; activity change, negative = inhibition: at the top concentration. The source says:
NIH Molecular Libraries Probe Production Network [MLPCN] NIH Chemical Genomics Center [NCGC] MLPCN Grant: R03 DA026211-01 Assay Provider: Dan Littman, New York University Assay Overview: The retinoic acid-related orphan receptor (ROR) gamma is a transcription factor that has a central role in the differentiation of Th17 cells, a subset of T helper cells that secrete the inflammatory cytokines IL-17, IL-17F, and IL-22. Th17 cells have been implicated in graft versus host disease, autoimmune disease and asthma. ROR gamma is induced in naive T helper cells in the presence of TGF-beta combined with IL-6, IL-21, or IL-23, and thereafter directs the expression of the Th17 lineage cytokines. To study the mechanism of action of ROR gamma, an insect cell-based assay was screened. This Drosophila Schneider cell line was stably transfected with two vectors: a gene expressing a fusion of the Gal4 DNA binding domain and ROR gamma transactivation domain under the control of the metallothionine promoter and a Photinus luciferase reporter regulated by the Gal4 binding site enhancer, UAS. […] Small molecule inhibitors of ROR gamma activity are detected by a decrease in luciferase reporter activity.
Assay Protocol Summary: For screening, 600 cells in 4 uL/well were dispensed into white solid 1536-well plates (Grenier) using a solenoid-based dispenser. Following transfer of 23 nL compound or DMSO vehicle by a pin tool, the plates were incubated 1 hr at ambient temperature, and 1 uL/well copper sulfate (700 uM final concentration) was added. The plates were centrifuged 15 s at 1000 RPM and incubated 20 hr at ambient temperature. After addition of 1.5 uL Photinus luciferase detection reagent, the plates were incubated 10 min at ambient temperature and then read by an ViewLux (Perkin Elmer) to detect luminescence. Keywords: NIH Roadmap, MLPCN, MLI, MLSMR, qHTS, NCGC, qHTS, nuclear hormone receptor, retinoic acid-related orphan receptor, ROR gamma
On the technique in general: qHTS replaces the single test concentration by a dilution series.
With `Cc1ccc(S(=O)(=O)c2nnn3c2nc(N2CCN(c4ccccn4)CC2)c2ccccc23)cc1`, the “activity change, negative = inhibition” value was -12.8% (inactive).

Regarding `Cc1onc(C(=O)NN)c1C(=O)N1CCN(C(c2ccccc2)c2ccccc2)CC1`, the “activity change, negative = inhibition” value was -15% (inactive).

As to `CC1=CC(C)(C)NC(=S)N1c1ccccc1`, the Potency is 3.16 µM (active).

In the case of `N=C1/C(=C/c2cccn2-c2cccc([N+](=O)[O-])c2)C(=O)N=C2SC=CN12`, the Potency was 5.01 µM (active).

`COc1ccc(C2CC(c3ccc([N+](=O)[O-])cc3)=NN2C(C)=O)cc1` (stereo not drawn): the “activity change, negative = inhibition” value is 21.7% (inactive).

Take `O=C(Cc1ccc(Cl)c(Cl)c1)Nc1ccc(SC(F)F)cc1`: the “activity change, negative = inhibition” value is 26.4% (inactive).

For `O=C(CNC(=O)c1ccc(-c2ccccc2)cc1)OCc1ccc(Cl)cc1`, the “activity change, negative = inhibition” value is -13.7% (inactive).

Turning to `COc1ccc(N2CC(C(=O)N[C@@H](C)C(=O)N3CCCCC3)CC2=O)cc1` (stereo partly drawn), the “activity change, negative = inhibition” value is -8.28% (inactive).

In the case of `CCn1c(CNC(=O)c2cc(OC)c(OC)c(OC)c2)cc2cc(C)ccc21`, the “activity change, negative = inhibition” value was 31.6% (inactive).

As for `CC(=O)NCCC(=O)Nc1cc(S(=O)(=O)N2CCOCC2)ccc1N1CCOCC1`, the “activity change, negative = inhibition” value was 32.6% (inactive).

`Cc1ccc(/C=N\n2c(-c3ccccc3)n[nH]c2=S)s1`: the Potency was 3.98 µM (active).

In the case of `S=C(NCCc1ccccc1)NCc1ccccc1Cl`, the Potency was 7.94 µM (active).

Regarding `O=C(Nn1cnc2ccccc2c1=O)c1ccccc1`, the “activity change, negative = inhibition” value is 12.3% (inactive).

As to `Cc1ccc(NS(=O)(=O)c2cc3c(cc2C)NC(=O)CO3)cc1`, the “activity change, negative = inhibition” value is 21.6% (inactive).

Consider `O=C(CSc1nc2ccccc2s1)Nc1ccc(C(=O)O)cc1`, for which the “activity change, negative = inhibition” value was 12.8% (inactive).

With `COCCNC(=O)c1ccc(Cn2c(SCC(=O)NCC3CCCO3)nc3ccc(Br)cc3c2=O)cc1` (stereo not drawn), the “activity change, negative = inhibition” value was 5.53% (inactive).

Turning to `CCN(CC)c1ccc(/C=N/NC(=O)CNC(=O)c2cccnc2)cc1`, the “activity change, negative = inhibition” value is 11.4% (inactive).

For the compound `CC(NC(=S)Nc1ccc(S(N)(=O)=O)cc1)c1ccc2c(c1)OCO2` (stereo not drawn), the “activity change, negative = inhibition” value is 23.8% (inactive).

On to `O=C(NC1CCCCCCC1)c1cccs1`, for which the “activity change, negative = inhibition” value was -0.483% (inactive).

In the case of `Cc1cccc(-c2noc(CCC(=O)NC3CCCC3)n2)c1`, the “activity change, negative = inhibition” value is 7.56% (inactive).

Turning to `COc1cccc(NC(=O)CSc2nnc(Cc3ccc(OC)c(OC)c3)o2)c1`, the “activity change, negative = inhibition” value is -8.74% (inactive).

As for `CCOc1ccc(-c2nnc(-c3ccco3)o2)cc1`, the Potency was 15.8 µM (active).

`CC(=O)Nc1ccc(S(=O)(=O)N2CCC(C(=O)N[C@@H](Cc3ccccc3)C(=O)O)CC2)cc1`: the “activity change, negative = inhibition” value was 5.02% (inactive).

As for `CCOc1ccc(Nc2nc(Cc3nnc(SCC(=O)NC4CCCC4)n3C)cs2)cc1`, the “activity change, negative = inhibition” value was -27% (inactive).

With `CC(C)CC(=O)NC(=S)NCc1ccccc1`, the Potency was 5.01 µM (active).

As for `COc1ccc(C(=O)NC2CCN(C(=S)Nc3ccccc3)CC2)cc1`, the “activity change, negative = inhibition” value is -22.9% (inactive).

On to `NS(=O)(=O)c1ccccc1NC(=O)c1c(O)c2ccccc2[nH]c1=O`, for which the “activity change, negative = inhibition” value was -12% (inactive).

Consider `CC(=O)N1CC(=O)N(CC(=O)Nc2ccc(Br)cc2)C1=S`, for which the “activity change, negative = inhibition” value is -36.4% (inactive).

Take `Cc1ccc([N+](=O)[O-])cc1S(=O)(=O)N1CCCN(C)CC1`: the “activity change, negative = inhibition” value was -22.4% (inactive).

In the case of `COC(=O)c1sc(=S)n(-c2ccccc2)c1N`, the “activity change, negative = inhibition” value was 0.645% (inactive).

Consider `CC(C)n1c(C(O)c2ccccc2)nc2ccccc21` (stereo not drawn), for which the “activity change, negative = inhibition” value was -20.2% (inactive).

With `NC(=O)Cc1nc2scc(-c3ccc(Cl)cc3)c2c(=O)[nH]1`, the “activity change, negative = inhibition” value was 29.3% (inactive).

Turning to `O=C(Oc1ccc(-c2nc(-c3ccccn3)no2)cc1)c1ccccc1`, the “activity change, negative = inhibition” value is 1.49% (inactive).

Turning to `Cc1ccc(SCC(=O)Nc2ncc(C)s2)cc1`, the “activity change, negative = inhibition” value is -25.9% (inactive).

Turning to `COC(=O)Cc1cnc(NC(=O)CSc2nc(C(C)C)cc(=O)[nH]2)s1`, the “activity change, negative = inhibition” value is 9.69% (inactive).

As to `O=S1(=O)CCOC[C@H](CC2CCCCC2)N1Cc1ccc(F)cc1`, the “activity change, negative = inhibition” value is -20.9% (inactive).

As to `CCOC(=O)c1c(S(=O)(=O)Nc2cccc(Cl)c2)c(C)n(C)c1C`, the “activity change, negative = inhibition” value is -21.2% (inactive).

As for `O=c1c([N+](=O)[O-])cc(C(F)(F)F)cn1Cc1cccc(Cl)c1`, the “activity change, negative = inhibition” value was 26.4% (inactive).

As to `O=C(Nc1ccccc1C(=O)O)c1ccc(N2C(=O)C3CC=CCC3C2=O)cc1` (stereo not drawn), the “activity change, negative = inhibition” value was -11.1% (inactive).

Take `O=C(Nc1c2c(nn1-c1ccccc1)CS(=O)(=O)C2)C1CCCC1`: the “activity change, negative = inhibition” value was -9.49% (inactive).

As to `CCOc1ccccc1Nc1ccc2nonc2c1[N+](=O)[O-]`, the “activity change, negative = inhibition” value is 7.05% (inactive).

As to `CCCc1[nH]nc2c1C(c1ccc(Br)s1)C(C#N)=C(N)O2` (stereo not drawn), the Potency was 12.6 µM (active).

Consider `Cc1nc(Nc2ccccc2F)c2nnn(Cc3ccccc3Cl)c2n1`, for which the “activity change, negative = inhibition” value is 3.39% (inactive).

Consider `COc1ccc2c(c1)OC(O)(C(F)(F)C(F)F)CC2=O` (stereo not drawn), for which the Potency is 12.6 µM (active).

For `COc1ccc(OCc2cc(C(=O)N3CCCC3)no2)c2ccccc12`, the “activity change, negative = inhibition” value is -2.3% (inactive).

As to `N#Cc1c(-c2ccccc2)nc(SCc2cccc(C(F)(F)F)c2)[nH]c1=O`, the “activity change, negative = inhibition” value is -5.35% (inactive).

Consider `Cc1ccc2c(c1)N(CC(=O)N1CCC(C)CC1)C(=O)c1cccnc1O2`, for which the “activity change, negative = inhibition” value was 1.07% (inactive).

For `Cc1ccc(SC(CC(=O)c2ccc(C(C)(C)C)cc2)C(=O)O)cc1` (stereo not drawn), the Potency was 1.41 µM (active).

`Cc1ccc(C(=O)OCC(=O)NC(=O)Cc2ccccc2)c(O)c1`: the “activity change, negative = inhibition” value is -14.9% (inactive).

`CCn1c(/C=C/c2ccc([N+](=O)[O-])o2)nc2ccccc2c1=O`: the Potency was 7.94 µM (active).

As for `CSc1ccccc1OCc1cc(C(=O)N(C)CCc2c(C)n[nH]c2C)no1`, the “activity change, negative = inhibition” value was -3.27% (inactive).

For `Cn1c(=O)[nH]c(=O)c2c1nc(N1CCN(C(c3ccccc3)c3ccccc3)CC1)n2CCO`, the “activity change, negative = inhibition” value is 27.7% (inactive).

As for `COc1ccccc1-c1nnc(SCC(=O)N2CC(C)CC(C)C2)o1` (stereo not drawn), the “activity change, negative = inhibition” value is -17.1% (inactive).

Regarding `O=C(NCc1ccncc1)C(=O)NCC1OCCN1S(=O)(=O)c1ccc(Br)cc1` (stereo not drawn), the “activity change, negative = inhibition” value is -10.9% (inactive).

As to `Cc1cccc(NC(=O)c2cccnc2Cl)n1`, the “activity change, negative = inhibition” value is 7.82% (inactive).

As for `COc1ccc(-c2oc3ncn(Cc4ccco4)c(=N)c3c2-c2ccc(OC)cc2)cc1`, the Potency was 12.6 µM (active).

Turning to `O=C(CNC(=O)c1ccccc1)NCC(=O)OCc1ccc(Cl)cc1`, the “activity change, negative = inhibition” value was 5.95% (inactive).

As to `CCOc1ccc(NS(=O)(=O)c2ccc(C)c(C(N)=O)c2)cc1`, the “activity change, negative = inhibition” value is 11.7% (inactive).

On to `Cc1ccnc(-n2sc3ccccc3c2=O)n1`, for which the Potency was 11.2 µM (active).

Turning to `COc1ccc(NS(=O)(=O)c2ccc(NC(=S)NC(=O)CC(C)C)cc2)cc1`, the “activity change, negative = inhibition” value is -31.3% (inactive).

Turning to `Cn1c(SCC(=O)N2CCCC2)nnc1-c1ccc2c(c1)OCO2`, the “activity change, negative = inhibition” value was 3.23% (inactive).

Turning to `O=C(NCCCn1ccnc1)/C(=C\c1ccccc1F)NC(=O)c1ccccc1`, the “activity change, negative = inhibition” value is -8.54% (inactive).

On to `Cc1cc(N/N=C\c2ccc(Br)cc2)nc(-n2nc(C)cc2C)n1`, for which the Potency is 0.1 µM (active).

Take `CC(C)Oc1ccc(C(CC(=O)N2CCOCC2)C(C)C)cc1` (stereo not drawn): the “activity change, negative = inhibition” value was 11.9% (inactive).

Regarding `Cc1nn(C)cc1S(=O)(=O)N1CCN(c2ccc(F)cc2)CC1`, the “activity change, negative = inhibition” value was -15.6% (inactive).

As to `COc1cccc(C(=O)Nc2ccc(N3CCCC3)cc2)c1`, the “activity change, negative = inhibition” value was 7.72% (inactive).

Turning to `C/C(=N\Nc1nncc2ccccc12)c1ccc(Cl)c([N+](=O)[O-])c1`, the “activity change, negative = inhibition” value is -15.3% (inactive).

Turning to `FC(F)(F)c1nnc2c3ccccc3c(Cl)nn12`, the “activity change, negative = inhibition” value was -22.3% (inactive).
